The list is not random: actives were taken first. Their share in the collection is about 4.8%.
tim10-1 inh – growth inhibitors of tim10-1 mutant yeast; S. cerevisiae tim10-1 ts strain growth, BacTiter-Glo, 24 h; inhibition, % at 20 µM; 2.2% of 330,000 active;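 active = inhibition of at least 40%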;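 note: mutant grown at 25 °C; 0% = DMSO wells with yeast and 100% = wells holding no yeast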
SKKanGAS inh – SKKanGAS growth inhibition; S. pyogenes SKKanGAS, kanamycin growth, BacTiter-Glo, 6 h; inhibition, % at 7.5 µM; 1.3% of 300,000 active; AID 1662;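 active = mean replicate score, as percent of positive control median, at least 50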;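 note: strain carries kanamycin resistance gene driven by streptokinase promoter and grows in 40 µg/ml kanamycin; loss of luminescence reflects streptokinase promoter inhibition or plain growth inhibition; 0% = median of DMSO wells and 100% = positive control at its reference dose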
NALP1 inh – inhibitors of NALP1 inflammasome in yeast; S. cerevisiae NALP1/ASC/caspase-1 growth, X-gal OD620, 72 h; inhibition, % at 10 µM; 0.61% of 280,000 active; AID 2071; in the data active = inhibition mostly above about 24%, no sharp cut-off; inactive = mostly below about 32%
PfHsp90 set2 – growth inhibition of yeast expressing Plasmodium Hsp90; S. cerevisiae expressing PfHsp90, BacTiter-Glo ATP, 48 h; yeast lacking PDR1 and PDR3 efflux regulators; inhibition, % at 9.4 µM; 0.32% of 310,000 active;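 active = every replicate shows inhibition above about 80%, whatever the replicate mean, limit read from the data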;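 note: 0% = DMSO neutral controls and 100% = 20 µM radicicol positive controls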
tim23-1 inh – growth inhibitors of tim23-1 mutant yeast; S. cerevisiae tim23-1 growth, BacTiter-Glo luminescence, 24 h; 1.3% of 330,000 active; inhibition, % at 20 µM;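 active = growth inhibition of the mutant yeast at or above 50%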;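 note: temperature-sensitive mutant grown at 25 °C; plate controls were DMSO-treated mutant yeast for no effect and medium wells lacking yeast for full effect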
TIM10 inh – TIM10 yeast growth inhibition. S. cerevisiae TIM10 strain growth, BacTiter-Glo luminescence, 24 h. inhibition, % at 10 µM. 1.4% of 330,000 active. AID 463195;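 active = inhibition of 40% or more at the single tested concentration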;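 note: wild-type TIM10 isogenic control strain grown at permissive 25 °C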
The depositor's hits bear a star; / = not tested or not shown.

SMILES	tim10-1 inh	SKKanGAS inh	NALP1 inh	PfHsp90 set2	tim23-1 inh	TIM10 inh
CN(Cc1cnn(-c2ccccc2)c1)C(=O)C1CCC(=O)N(C2CC2)C1 (stereo not drawn)	4	-3	-2	-39	15	-6
COc1ccc(C2CC(=O)c3cnc(N4CCN(Cc5ccccc5)CC4)nc3C2)cc1 (stereo not drawn)	33	56*	20	-12	20	20
CC(C)(C)c1ccc2c(c1)OC(C(=O)N/N=C/c1ccc([N+](=O)[O-])o1)CO2 (stereo not drawn)	-49	66*	12	/	28	6
C[C@]12c3[nH]c4cc(-c5ccco5)ccc4c3CCN1C(=O)[C@@H](CC(=O)NCCc1ccccn1)C[C@@H]2C(=O)N1CCCCC1	6	/	/	-7	21	5
CCn1c(=O)n(CC)c2cc(N3CCCC3)c(NC(=O)c3ccccc3OC)cc21	-26	12	14	-31	46	9
Cc1[nH]n(-c2ccc(Br)cc2)c(=O)c1/C=N/NC(=O)c1ccccc1	-42	90*	3	19	27	-66
CCC(C)NC(=O)Nc1ccc(Br)cc1 (stereo not drawn)	17	-12	4	-10	25	-9
NC(=O)c1ccc(NC(=O)COC(=O)c2ccc(Br)c(S(=O)(=O)N3CCOCC3)c2)cc1	/	/	/	14	/	/
CC(=O)N1CCc2c(sc(NC(=O)CS(=O)(=O)c3ccc(F)cc3)c2C#N)C1	12	18	/	/	11	2
Cc1ccnc2ccc(-c3nc4ccccc4o3)cc12	8	/	8	-20	26	34
CCOC(=O)[C@H]1[C@H]2COc3ccccc3[C@@H]2N2C(=O)c3cc(OC)ccc3NC(=O)[C@@]12C	23	/	/	2	0	0
COc1cccc(C2=NC(C)(C)NC(c3ccccc3O)C2)c1 (stereo not drawn)	30	6	16*	-6	33	27
O=C(Nc1ccccc1N1CCOCC1)c1ccc2c(c1)C(=O)N(Cc1ccncc1)C2=O	22	-3	13	-7	6	-7
CCOCCCNc1c2c(nc3cc(-c4ccc(F)cc4)nn13)CCC2	6	-3	6	-9	1	1
COc1cccc(N2C(=O)C3C(C2=O)C3(c2ccccc2)c2ccccc2)c1 (stereo not drawn)	7	0	32*	6	23	13
CCOC(=O)C1=C(C)n2c(s/c(=C/c3cccc([N+](=O)[O-])c3)c2=O)=NC1c1ccc(O)c(OC)c1 (stereo not drawn)	39	67*	11	-5	43	29
Cc1ccccc1NC(=S)N/N=C/c1ccc(O)cc1O	19	16	-18	-9	14	19
COc1ccc(NC(=S)Nc2nc(CC(=O)Nc3ccccc3OC)cs2)cc1	18	58*	0	-10	0	9
Clc1ccc2c(N/N=C/c3cccc(Br)c3)ccnc2c1	/	82*	47*	-23	/	/
O=C(NC1=NCCS1)c1cc(-c2cccnc2)nc2ccccc12	18	-6	8	-27	15	21
COc1ccccc1NC(=O)N(Cc1ccco1)Cc1cc2cccc(C)c2[nH]c1=O	1	5	41	-10	9	17
CC1CC(C)CN(c2ncc3c(n2)CC(c2ccccc2Cl)CC3=O)C1 (stereo not drawn)	32	63*	39	-4	27	24
NCCS	6	-4	47*	16	-4	15
CCNC(=O)C(=O)Nc1cc2c3c(c1)CCC(=O)N3CCC2	13	1	33	-14	-4	10
CCOc1ccc(NC(=S)NC(=O)/C=C/c2ccc(OC)c(OC)c2)c([N+](=O)[O-])c1	18	11	-2	-20	6	-2
Cc1[nH]c2ccccc2c1/C=N/NC(=O)C1CC1(c1ccccc1)c1ccccc1 (stereo not drawn)	5	55*	13	9	13	16
COc1ccc(/C=C/C(=O)NC(=S)NNC(=O)c2ccco2)cc1	-2	78*	-49	4	-19	0
Cc1ccc(Cn2c(=O)n(Cc3ccco3)c(=O)c3ccccc32)cc1	33	55*	-43	3	20	19
COc1ccc(-c2csc(NC(=O)C(CC(=O)O)N3CCOCC3)n2)cc1 (stereo not drawn)	4	-1	2	-3	11	0
